According to PubChem BioAssay (NCATS):
Values without a mark were called inactive. Records with an inconclusive call do not appear. Activity calls are given as the source filed them. Unless noted, calls follow the shape of the dose curve; as a rule, active = well fitted inhibition curve with a large enough effect; inconclusive = small, poorly fitted or top-dose-only effect; inactive = flat fitted curve, though single readings scatter.

How the values were obtained:
[1] = Drug repurposing screens with cells derived from glioblastoma tumor samples (AID 1345199); conditions: GBM patient neurospheres viability, ATP luminescence, 48 h; also: nearly all actives have a fitted effect of over 40% in size; also: potency is read from the fitted curve at half-maximal effect; as to activity, negative = cell killing: % is scaled to controls: 0 for no effect and ±100 for the full control effect
Procedure, shortened: (§1)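 Primary testing used CD133+ neurospheres from four GBM patients, seven concentrations, 48 h exposure and ATP-based viability; confirmation added three slower-growing patient lines.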

astro = control astrocytes; experiment: as above; conditions: viability, ATP luminescence, 48 h; series mostly up to 45.9 µM
Procedure, shortened: as §1

[2] = biological target: Nuclear receptor subfamily 1 group I member 2 (Rattus norvegicus) (UniProt Q9R1A7); experiment: qHTS assay for small molecule activators of the rat pregnane X receptor (rPXR) signaling pathway (AID 651751; call rule not given here; also: 0% is about no effect); conditions: rPXR reporter cells, luciferase (One-Glo), 24 h
Chain of Nuclear receptor subfamily 1 group I member 2 (Rattus norvegicus) (Q9R1A7 whole entry, looked up): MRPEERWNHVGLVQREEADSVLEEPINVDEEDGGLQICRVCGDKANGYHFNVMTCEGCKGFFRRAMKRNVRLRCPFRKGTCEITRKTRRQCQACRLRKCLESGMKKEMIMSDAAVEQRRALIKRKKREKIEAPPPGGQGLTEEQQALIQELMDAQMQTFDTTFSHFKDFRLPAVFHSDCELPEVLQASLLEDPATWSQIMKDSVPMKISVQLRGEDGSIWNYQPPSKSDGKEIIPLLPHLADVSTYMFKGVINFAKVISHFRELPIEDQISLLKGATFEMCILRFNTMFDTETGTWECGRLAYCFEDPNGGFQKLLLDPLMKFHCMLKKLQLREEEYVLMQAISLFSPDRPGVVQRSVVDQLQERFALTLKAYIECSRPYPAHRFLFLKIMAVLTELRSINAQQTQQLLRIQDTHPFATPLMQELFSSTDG

[3] = at 45.9 µM (top of the series), tumour line B
[4] = at 45.9 µM (top of the series), tumour line D
[5] = at 46 µM (top of the series), tumour line A
[6] = at 46.1 µM (top of the series), tumour line C

For `COc1ccc(/C=N/NC(=O)c2ccncc2)c(C(=O)O)c1OC`, the activity, negative = cell killing [1, 3] was -18.2%, the activity, negative = cell killing [1, 4] was 8.03% and the activity, negative = cell killing [1, 5] was -30.2%. The Potency (astro) was “inactive”.
Work on `ClC(Cl)Cl` yielded an activity, negative = cell killing [1, 3] of 0.236%, an activity, negative = cell killing [1, 4] of -13.8% and an activity, negative = cell killing [1, 6] of -5.54%. For the same compound, the Potency (astro) was “inactive” and the max response [2] was -6.93%.
`O=C(O)/C=C/C(=O)Nc1ccc(S(=O)(=O)Nc2nccs2)cc1` gave an activity, negative = cell killing [1, 3] of -4.39%, an activity, negative = cell killing [1, 4] of -8.87% and an activity, negative = cell killing [1, 6] of -5.24%. The Potency (astro) was “inactive”.
Work on `O=C1c2ccccc2C(=O)C1c1ccc(F)cc1` yielded an activity, negative = cell killing [1, 3] of -20.2%, an activity, negative = cell killing [1, 4] of -13.5% and an activity, negative = cell killing [1, 5] of -45.8%. For the same compound, the Potency (astro) was “inactive”.
`CN1C(C(=O)Nc2ccccn2)C(=O)c2sc(Cl)cc2S1(=O)=O` (centres undefined) showed an activity, negative = cell killing [1, 3] of -14.7%, an activity, negative = cell killing [1, 4] of -14% and an activity, negative = cell killing [1, 6] of -4.03%. For the same compound, the Potency (astro) was “inactive”.
In the case of `CO[C@@H]1[C@H](OC(=O)/C=C/C=C/C=C/C=C/C(=O)O)CC[C@]2(CO2)[C@H]1[C@@]1(C)O[C@@H]1CC=C(C)C`, the activity, negative = cell killing [1, 3] is reported as 2.14%, the activity, negative = cell killing [1, 4] is reported as -9.21% and the activity, negative = cell killing [1, 6] is reported as 4.82%. For the same compound, the Potency (astro) was “inactive” and the max response [2] was -5.29%.
With `[O]=[Bi][O]C(=O)[O][Bi]=[O]` the activity, negative = cell killing [1, 3] was -5.84%, the activity, negative = cell killing [1, 4] was -17.8% and the activity, negative = cell killing [1, 6] was 0.454%. For the same compound, the Potency (astro) was “inactive”.
With `CC(C)(C)CC(C)(C)c1ccc(OCCO)cc1` the activity, negative = cell killing [1, 3] was -26.2%, the activity, negative = cell killing [1, 6] was -20.5% and the Potency ([1]; tumour line D) was 10 µM (active). The Potency (astro) was 35.5 µM (active) and the max response [2] was -14.4%.
`Cc1ccc(S(=O)(=O)NC(=O)N[C@@H](C)Cc2ccccc2)cc1` showed an activity, negative = cell killing [1, 3] of -12%, an activity, negative = cell killing [1, 4] of -19.4% and an activity, negative = cell killing [1, 6] of -17.1%. The Potency (astro) was “inactive”.
